49 compounds from PubChem BioAssay AID504339 (National Center for Advancing Translational Sciences (NCATS), 2011) can be followed below.

The campaign covered roughly 390,000 compounds. About 17,000 (4.4%) were called active. Another 8% or so got no clear call; they are omitted. The sample holds actives, similar compounds and a random draw of the others, so the mix is not that of the screen. A number with no mark means an inactive call. Calls come from the whole dose curve; as a rule, active = well fitted inhibition curve with a large enough effect; inconclusive = small, poorly fitted or top-dose-only effect; inactive = no such curve, though single readings can be large or run the other way.
% is set by controls: 0 for no effect and ±100 for the full control effect; potency is the fitted concentration of half-maximal effect.

In this test the target is Lysine-specific demethylase 4A (Homo sapiens) (UniProt O75164). Briefly: qHTS Assay for Inhibitors of JMJD2A-Tudor Domain. Note: nearly all actives have a fitted effect of over 50% in size. Particulars: AlphaScreen JMJD2A-Tudor / H3K4me3 peptide binding; series mostly up to 114 µM; activity change, negative = inhibition: at the top concentration.
Chain of Lysine-specific demethylase 4A (Homo sapiens) (O75164 whole entry, looked up, the tested form may be a part): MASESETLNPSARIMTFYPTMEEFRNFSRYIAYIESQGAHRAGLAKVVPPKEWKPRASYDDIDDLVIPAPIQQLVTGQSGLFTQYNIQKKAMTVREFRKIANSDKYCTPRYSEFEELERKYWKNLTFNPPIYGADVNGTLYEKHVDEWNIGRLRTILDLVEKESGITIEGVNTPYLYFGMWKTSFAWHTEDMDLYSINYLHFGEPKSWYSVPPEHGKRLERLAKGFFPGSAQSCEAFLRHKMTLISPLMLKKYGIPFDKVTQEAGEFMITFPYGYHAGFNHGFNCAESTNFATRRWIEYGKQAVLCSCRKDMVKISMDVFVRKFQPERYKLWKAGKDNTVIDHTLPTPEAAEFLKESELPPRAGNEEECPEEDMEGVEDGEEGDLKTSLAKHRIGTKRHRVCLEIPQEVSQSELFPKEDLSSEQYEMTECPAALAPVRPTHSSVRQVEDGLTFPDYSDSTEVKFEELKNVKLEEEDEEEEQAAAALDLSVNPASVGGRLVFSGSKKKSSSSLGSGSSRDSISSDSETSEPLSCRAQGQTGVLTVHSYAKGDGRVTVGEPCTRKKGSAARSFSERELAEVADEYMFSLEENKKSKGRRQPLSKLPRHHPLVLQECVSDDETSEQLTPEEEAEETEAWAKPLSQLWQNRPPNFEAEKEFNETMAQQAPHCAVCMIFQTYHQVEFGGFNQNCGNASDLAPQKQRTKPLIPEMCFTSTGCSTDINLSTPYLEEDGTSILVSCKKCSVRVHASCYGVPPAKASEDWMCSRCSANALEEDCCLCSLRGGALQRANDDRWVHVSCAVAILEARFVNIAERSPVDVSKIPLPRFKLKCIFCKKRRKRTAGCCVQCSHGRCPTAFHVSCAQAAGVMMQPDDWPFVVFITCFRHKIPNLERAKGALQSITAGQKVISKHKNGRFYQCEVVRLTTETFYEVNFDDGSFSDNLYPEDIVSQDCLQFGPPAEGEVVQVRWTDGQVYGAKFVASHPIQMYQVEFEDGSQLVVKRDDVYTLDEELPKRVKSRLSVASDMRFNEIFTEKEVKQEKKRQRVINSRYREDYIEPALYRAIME
For the compound `Cc1ccc(NC(=O)c2cc3cc(C)ccc3n2C)cc1`, the “activity change, negative = inhibition” value is -7.95%.
In the case of `Cc1ccccc1NC(=O)CSC(=O)c1ccccc1`, the Potency was 89.1 µM (active).
Consider `COCCCn1c(Cc2csc(Nc3cccc(Cl)c3)n2)nnc1SCC(=O)OC1CCCCC1`, for which the Potency is 44.7 µM (active).
In the case of `CC(=O)N1CCc2cc(Br)cc(S(=O)(=O)CCC(=O)NCCc3ccc(Cl)cc3)c21`, the “activity change, negative = inhibition” value is -8.19%.
Take `Nc1ccc2[nH]c(=S)sc2c1`: the Potency is 3.55 µM (active).
For `COc1cccc(NC(=O)Cn2c(=O)cc(C)c3c(C)nn(-c4cccc(F)c4)c32)c1`, the “activity change, negative = inhibition” value was -6%.
Regarding `COc1cc(CNCCSc2nnnn2C)ccc1OCc1c(F)cccc1Cl`, the “activity change, negative = inhibition” value was -14.2%.
Turning to `Cc1ccc(-n2c(C)cc(C(=O)CN3C(=O)C(=O)N(C4CCCC4)C3=O)c2C)cc1`, the Potency was 31.6 µM (active).
As for `COc1ccc(CNc2nc(NCc3ccc(OC)cc3)c3ncn(C4CCCC4)c3n2)cc1`, the “activity change, negative = inhibition” value was -20.8%.
`CCc1nnc(NC(=O)C2CC(=O)N(c3ccc4c(c3)OCCO4)C2)s1` (centres undefined): the Potency was 25.1 µM (active).
`COc1ccc(Cl)cc1NC(=O)CN(C)CC(=O)Nc1ccc2c(c1)OCO2`: the “activity change, negative = inhibition” value is -21.9%.
`CCOC(=O)c1cccc(NC(=O)c2cc(S(=O)(=O)N3CCCC(C)C3)cn2C)c1` (centres undefined): the “activity change, negative = inhibition” value was -16%.
On the same count and under the same terms, to `CC1CCCCN1Cc1c(O)ccc2c(=O)c(-c3cccc(Cl)c3)c(C(F)(F)F)oc12` (centres undefined) belongs -9.62%.
On the same count and under the same terms, to `O=C(CN1C(=O)CCn2nc(-c3ccccc3)cc21)NCc1ccccc1` belongs -17.2%; to `Cc1nc2c(-c3ccccc3)c(C)nn2c(C)c1CCC(=O)NCCc1ccccc1`, -5.39%.
Regarding `COc1ccc(Cl)cc1NC(=O)CN(C)C(=O)c1ccc2n[nH]nc2c1`, the “activity change, negative = inhibition” value was -12.5%.
Regarding `CCCCC1(C(=O)OCC)NC(c2ccc(O)cc2)C2C(=O)N(c3ccccc3)C(=O)C21` (centres undefined), the Potency was 28.2 µM (active).
In the case of `COc1ccc(Cl)cc1NC(=O)CCS(=O)(=O)c1cc2c(cc1C)NC(=O)CO2`, the “activity change, negative = inhibition” value is -11.8%.
On to `CCCOc1ccc(-c2cccc(NS(=O)(=O)c3ccccc3)c2)nn1`, for which the “activity change, negative = inhibition” value was -19.9%.
Take `COc1ccccc1-c1cc(C(F)(F)F)nc(S(=O)(=O)CCCC(=O)Nc2ccc(F)cc2F)n1`: the “activity change, negative = inhibition” value was -6.48%.
As to `CCc1ccc(C(=O)CC2(O)C(=O)N(CCc3ccccc3)c3ccc(Br)cc32)cc1` (centres undefined), the “activity change, negative = inhibition” value is -21.5%.
With `COc1ccc(-c2nnc(SCC(=O)Nc3ccccc3C)o2)cc1OC`, the “activity change, negative = inhibition” value was -5.3%.
Regarding `CC(C)(C)OC(=O)N1CCC(c2c(C(=O)NCCc3ccsc3)cnn2-c2ccc(F)cc2F)CC1`, the “activity change, negative = inhibition” value is -30.7%.
Take `CC(=O)c1sc(N2C(=O)c3oc4ccccc4c(=O)c3C2c2ccc(C)cc2)nc1C` (centres undefined): the “activity change, negative = inhibition” value is -1.37%.
Still for that read-out and setting: to `COc1ccc(Cn2c(=O)n(-c3ccccc3C)c(=O)c3c4c(sc32)CN(C(C)=O)CC4)cc1` belongs -19.6%.
Consider `COc1ccc(C(=O)COC(=O)CCCC(=O)Nc2cc(C(F)(F)F)ccc2Cl)cc1`, for which the “activity change, negative = inhibition” value is 17%.
Regarding `COc1ccc(Cl)cc1NC(=O)CCC(=O)c1ccc(C)cc1`, the “activity change, negative = inhibition” value was -3.53%.
In the case of `CCC(CO)Oc1cc(NC(=O)c2ccc(Cl)cc2)c2ncn(C(C)C)c2c1` (centres undefined), the “activity change, negative = inhibition” value was -21.4%.
As for `COc1ccc(OC)c(-c2csc(-c3c(N)c(C(=O)c4ccccc4)n4ccccc34)n2)c1`, the “activity change, negative = inhibition” value was -11.1%.
In the case of `CN(C)c1nccc(NCc2ccccc2)c1C#N`, the “activity change, negative = inhibition” value was -7.38%.
As to `CCN1/C(=C/c2ccc3ccc(C)cc3[n+]2CC)Sc2ccccc21`, the Potency is 89.1 µM (active).
With `Cc1ccc(-n2c3nc(=O)[nH]c(=O)c-3cc3c(Cl)cccc32)cc1`, the “activity change, negative = inhibition” value is -12.4%.
Take `Cc1cccc(C(=O)N2CCc3cc(CNC(=O)Cc4ccc(F)cc4)ccc32)c1`: the “activity change, negative = inhibition” value is -23.3%.
Consider `Cc1nn(-c2ccc(N3CCCCC3)nn2)c(C)c1CCC(=O)NCc1ccc(F)cc1`, for which the “activity change, negative = inhibition” value was -23.3%.
Regarding `Cn1c(=O)oc2cc(S(=O)(=O)CCC(=O)NCCc3ccc(Cl)cc3)ccc21`, the “activity change, negative = inhibition” value is 4.85%.
Turning to `COc1ccc(-c2cc(C(F)(F)F)n3nc(-c4ccccc4)cc3n2)cc1OC`, the “activity change, negative = inhibition” value was 29.5%.
As for `O=C(N/N=C/c1cccc(Br)c1)c1ccc(N2CCCC2=O)cc1`, the Potency was 56.2 µM (active).
Consider `Cc1nc(NC(=O)CN(C)S(=O)(=O)c2ccc(Cl)cc2)sc1C`, for which the “activity change, negative = inhibition” value was -30.8%.
Consider `Cc1ccc(OCCCC(=O)Nc2ccc(N3CCOCC3)cc2)cc1`, for which the “activity change, negative = inhibition” value was -9.46%.
For `COC(=O)c1cc(S(=O)(=O)N2CCN(c3cc(Cl)ccc3C)CC2)c[nH]1`, the “activity change, negative = inhibition” value was -12.8%.
With `COC(=O)c1cccc(N(CC(=O)NCC2CCCO2)C(=O)CCC(=O)Nc2cc(C)on2)c1` (centres undefined), the “activity change, negative = inhibition” value was 0.702%.
For the compound `N#C/C(=C/c1cccc([N+](=O)[O-])c1)c1nnc2n1CCCCC2`, the “activity change, negative = inhibition” value is -10.6%.
Consider `COc1ccc(N2C(=O)CC(SC(C)C)C2=O)cc1` (centres undefined), for which the “activity change, negative = inhibition” value was -6.9%.
Turning to `CSCc1nnc(NC(=O)c2ccc(S(=O)(=O)N3CCCCC3C)cc2)o1` (centres undefined), the Potency is 50.1 µM (active).
Turning to `CCN1CCN(C(c2cccnc2)c2cc(Cl)c3cccnc3c2O)CC1` (centres undefined), the Potency is 17.8 µM (active).
Take `COc1ccc(-c2onc(C)c2C)cc1S(=O)(=O)NCCc1ccccc1`: the “activity change, negative = inhibition” value was -11%.
Consider `C=C1CCN(Cc2ccc(OC)cc2)S(=O)(=O)c2ccccc21`, for which the “activity change, negative = inhibition” value was 5.52%.
On the same count and under the same terms, to `CC1Cc2cc(S(=O)(=O)CCC(=O)NCc3ccc(Cl)cc3)ccc2N1C(=O)C1CC1` (centres undefined) belongs 10%.
Still for that read-out and setting: to `Cc1cc(C)cc(NS(=O)(=O)c2ccc(-c3cc(C)no3)s2)c1` belongs -0.325%.
